The values below come from PubChem BioAssay AID694 (Emory University Molecular Libraries Screening Center, 2007).

Hit rate of the full screen: of about 1,300 compounds, about 25 (2%) were called active. How the calls were made is not given here. The list comes from a sample in which actives are over-represented; it also holds similar structures and randomly drawn compounds.

The target in the assay is Estrogen receptor (Homo sapiens) (UniProt P03372). The assay can be described thus: ERα coactivator peptide binding inhibitors, primary screen, biochemical, LOPAC library, TR-FRET (AID 694).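 Further: receptor was agonist-bound with estradiol present during the assay.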 Particulars: TR-FRET ERalpha-coactivator peptide binding, stronger effect = higher value. (In TR-FRET formats the signal depends on donor and acceptor labels being close together.)
Sequence of Estrogen receptor (Homo sapiens) (P03372 whole entry, looked up): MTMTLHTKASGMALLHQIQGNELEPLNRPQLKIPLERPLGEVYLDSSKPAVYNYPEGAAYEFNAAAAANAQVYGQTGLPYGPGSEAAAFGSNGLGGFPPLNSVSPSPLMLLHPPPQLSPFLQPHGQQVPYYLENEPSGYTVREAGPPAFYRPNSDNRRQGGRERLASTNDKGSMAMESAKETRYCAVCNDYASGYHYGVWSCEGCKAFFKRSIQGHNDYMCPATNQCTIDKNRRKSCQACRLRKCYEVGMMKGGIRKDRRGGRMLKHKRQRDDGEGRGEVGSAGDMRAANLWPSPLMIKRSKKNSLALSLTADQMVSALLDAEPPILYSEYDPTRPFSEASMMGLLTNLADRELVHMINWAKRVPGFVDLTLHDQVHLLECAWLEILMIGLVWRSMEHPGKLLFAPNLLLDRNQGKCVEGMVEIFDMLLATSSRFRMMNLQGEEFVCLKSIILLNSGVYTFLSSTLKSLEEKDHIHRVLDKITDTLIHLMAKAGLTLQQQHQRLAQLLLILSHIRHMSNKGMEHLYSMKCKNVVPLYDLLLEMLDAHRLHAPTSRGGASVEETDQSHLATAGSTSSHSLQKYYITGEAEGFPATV

As a reminder, the inhibition is the relative decrease from the control value, in per cent. In the case of `CC(=O)NCCc1ccc(O)c(O)c1`, the inhibition (at 45 µM) was -22% (inactive) and the inhibition (inhibition, at 15 µM) was found to be -4.7%.

In the case of `COc1ccccc1N1CCN(CCCNc2c(C)c(=O)n(C)c(=O)n2C)CC1`, the inhibition reads like this: (at 45 µM) -0.24% (inactive); (inhibition, at 15 µM) 1.69%.

Take `C[N+](C)(C)CC=O`: the inhibition (at 45 µM) was 0.73% (inactive) and the inhibition (inhibition, at 15 µM) was found to be -1.9%.

For `CC(C)C1C2CCC(C2)C1N` (configuration not stated), the inhibition by setting is: (at 45 µM) -15.6% (inactive); (inhibition, at 15 µM) -0.95%.

Turning to `NC(C(=O)N[C@@H]1C(=O)N2C(C(=O)O)=C(Cl)CS[C@H]12)c1ccccc1` (some centres not stated), the inhibition is -11.2% (inactive) (at 45 µM) and -2.54% (inhibition, at 15 µM).

`O=[N+]([O-])c1ccc(-c2nc(-c3ccc(F)cc3)c(-c3ccncc3)[nH]2)cc1`: the inhibition by setting is: (at 45 µM) -3.67% (inactive); (inhibition, at 15 µM) -0.79%.

Consider `NC(CO)C(=O)NNCc1ccc(O)c(O)c1O` (configuration not stated), for which the inhibition is 90.3% [fluorescence artefact?] (active) (at 45 µM) and 63.1% (inhibition, at 15 µM).

With `Cc1cc(C)c(NC(=O)C[C@H](CC(=O)O)c2cccc3ccccc23)c(C(=O)N2CCC3(CCCC3)CC2)c1`, the inhibition (at 45 µM) was 4.81% (active) and the inhibition (inhibition, at 15 µM) turned out to be 53%.

Regarding `COC(=O)c1c(-c2cc(OC)c(OC)c(OC)c2)c2ccnc(OCc3ncccn3)c2c(=O)n1Cc1ccnc(C)c1`, the inhibition runs as follows: (at 45 µM) -0.01% (inactive); (inhibition, at 15 µM) 7.82%.

`C[N+](C)(C)CCOC(=O)CCC(=O)OCC[N+](C)(C)C`: the inhibition is -6.43% (inactive) (at 45 µM) and 0.18% (inhibition, at 15 µM).

Consider `COc1cccc(OC)c1OCCNCC1COc2ccccc2O1` (configuration not stated), for which the inhibition is 52.7% (inactive) (at 45 µM) and -0.05% (inhibition, at 15 µM).

With `C/C(=C\c1ccc(C(=O)O)cc1)c1ccc2c(c1)C(C)(C)CCC2(C)C`, the inhibition (at 45 µM) was 40.9% (inactive) and the inhibition (inhibition, at 15 µM) worked out at 34.2%.

Consider `Cc1cc2c(cc1Cl)N(C(=O)Nc1ccnc3ccccc13)CC2`, for which the inhibition was -4.11% (inactive) (at 45 µM) and 1.97% (inhibition, at 15 µM).

Turning to `N#C/C(=C\c1ccc(O)c(O)c1)C(=O)c1ccc(O)c(O)c1`, the inhibition runs as follows: (at 45 µM) 59.5% [fluorescence artefact?] (active); (inhibition, at 15 µM) 57.3%.

For the compound `Cc1cccc(C)c1NC(=O)C[N+](C)(C)C`, the inhibition is 0.37% (inactive) (at 45 µM) and -1.43% (inhibition, at 15 µM).

Turning to `Nc1nc(SCc2ccc([N+](=O)[O-])cc2)c2ncn([C@@H]3O[C@H](CO)[C@H](O)C3O)c2n1` (some centres not stated), the inhibition (at 45 µM) is -19.1% (inactive) and the inhibition (inhibition, at 15 µM) was -4.91%.

On to `CC1=C(C(=O)O)N2C(=O)[C@@H](NC(=O)C(N)c3ccccc3)[C@H]2SC1` (some centres not stated), for which the inhibition is -5% (inactive) (at 45 µM) and -4.71% (inhibition, at 15 µM).

Consider `CCCCCCCC/C=C\CCCCCCCC(=O)NCCO`, for which the inhibition (at 45 µM) is 7.02% (inactive) and the inhibition (inhibition, at 15 µM) was found to be 9.1%.

For the compound `Cc1c(C)c2c(c(C)c1O)CCC(C)(CN1CCN(c3cc(N4CCCC4)nc(N4CCCC4)n3)CC1)O2` (configuration not stated), the inhibition (at 45 µM) is -11.9% (inactive) and the inhibition (inhibition, at 15 µM) came out at -0.19%.

Take `CN(C)C(=O)/N=N/C(=O)N(C)C`: the inhibition is -2.24% (inactive) (at 45 µM) and -4.27% (inhibition, at 15 µM).

As to `OC[C@H]1O[C@@H](n2cnc3c(NC4CCCC4)ncnc32)C(O)[C@H]1O` (some centres not stated), the inhibition is, setting by setting: (at 45 µM) -0.88% (inactive); (inhibition, at 15 µM) 3.03%.

Consider `COC(=O)[C@H]1[C@H]2C[C@H]3c4[nH]c5ccccc5c4CCN3C[C@H]2CC[C@@H]1O`, for which the inhibition is, setting by setting: (at 45 µM) 1.18% (inactive); (inhibition, at 15 µM) 3.29%.

For `NCCCS(=O)(=O)O`, the inhibition by setting is: (at 45 µM) -5.28% (inactive); (inhibition, at 15 µM) -0.89%.

For the compound `CC(=O)SCC[N+](C)(C)C`, the inhibition is 0.72% (inactive) (at 45 µM) and -4.29% (inhibition, at 15 µM).

For the compound `O=c1c2ccccc2nc2n1CCc1c-2[nH]c2ccccc12`, the inhibition (at 45 µM) was 2.93% (inactive) and the inhibition (inhibition, at 15 µM) was determined as 1.11%.

Consider `CCSC(=N)N`, for which the inhibition (at 45 µM) was -21.8% (inactive) and the inhibition (inhibition, at 15 µM) was 0.66%.

Take `CC(=O)O[C@H]1CC2(C)[C@@H](C[C@@H](O)[C@H]3[C@@]4(C)CC[C@@H](O)[C@@H](C)[C@@H]4CC[C@@]32C)C1=C(CCC=C(C)C)C(=O)O` (some centres not stated): the inhibition is, setting by setting: (at 45 µM) 80.4% (inactive); (inhibition, at 15 µM) 14.2%.

As for `CCCCN1CCC(COC(=O)c2cc(Cl)c(N)c3c2OCCO3)CC1`, the inhibition runs as follows: (at 45 µM) -8.8% (inactive); (inhibition, at 15 µM) -4.44%.

Regarding `O=C(O)c1cc([N+](=O)[O-])ccc1NCCCc1ccccc1`, the inhibition by setting is: (at 45 µM) 1.89% (inactive); (inhibition, at 15 µM) -3.54%.

As for `Cc1c(CC(C)(C)C(=O)O)n(Cc2ccc(Cl)cc2)c2ccc(F)cc12`, the inhibition is, setting by setting: (at 45 µM) 9.14% (inactive); (inhibition, at 15 µM) 5.8%.

As to `O=C(O)CNC(=O)C(CS)Cc1ccccc1` (configuration not stated), the inhibition was -3.83% (active) (at 45 µM) and 50.5% (inhibition, at 15 µM).

Regarding `CCN1CCc2nc(N)oc2CC1`, the inhibition is -3.72% (inactive) (at 45 µM) and -5.11% (inhibition, at 15 µM).

Turning to `CCCCCCCCCCCCCCCC(=O)OC(CC(=O)O)C[N+](C)(C)C` (configuration not stated), the inhibition is 12.7% (inactive) (at 45 µM) and 4.2% (inhibition, at 15 µM).

`OCC1O[C@H](O)C(Cl)C(O)C1O` (some centres not stated): the inhibition runs as follows: (at 45 µM) 2.62% (inactive); (inhibition, at 15 µM) 2.64%.

Regarding `Nc1nc2c(nc(Br)n2C2OC3COP(=O)(O)O[C@@H]3C2O)c(=O)[nH]1` (some centres not stated), the inhibition is -3.13% (inactive) (at 45 µM) and -2.06% (inhibition, at 15 µM).

In the case of `CC[C@@H](C)[C@H]1O[C@]2(CC[C@@H]1C)C[C@@H]1C[C@@H](C/C=C(\C)[C@@H](O[C@H]3C[C@H](OC)[C@@H](O[C@H]4C[C@H](OC)[C@@H](O)[C@H](C)O4)[C@H](C)O3)[C@@H](C)/C=C/C=C3\CO[C@@H]4[C@H](O)C(C)=C[C@@H](C(=O)O1)[C@]34O)O2`, the inhibition is -0.86% (inactive) (at 45 µM) and 3.41% (inhibition, at 15 µM).

Turning to `CCNC(=O)C1OC(n2cnc3c(NCc4ccccc4)ncnc32)C(O)C1O` (configuration not stated), the inhibition is, setting by setting: (at 45 µM) -1.65% (inactive); (inhibition, at 15 µM) 1.9%.

As for `NC(N)=N[C@@H](CCC(=O)O)C(=O)O`, the inhibition runs as follows: (at 45 µM) -1.09% (inactive); (inhibition, at 15 µM) 5.9%.

Turning to `OC[C@H]1O[C@@H](n2cnc3c(N[C@H]4CC5CCC4C5)ncnc32)[C@H](O)[C@@H]1O` (some centres not stated), the inhibition is -7.11% (inactive) (at 45 µM) and -3.27% (inhibition, at 15 µM).

`CCCCCC(O)CCCC(=O)O` (configuration not stated): the inhibition reads like this: (at 45 µM) -5.09% (inactive); (inhibition, at 15 µM) 11.3%.

On to `C=Cc1c(C)c2cc3[nH]c(cc4nc(cc5nc(cc1[nH]2)C(C)=C5CCC(=O)O)C(CCC(=O)O)=C4C)c(C)c3C=C`, for which the inhibition reads like this: (at 45 µM) 93.6% [fluorescence artefact?] (active); (inhibition, at 15 µM) 73.7%.
